# Test results reported in PubChem BioAssay.
# Active and inactive are the calls of the source. Unless noted, how the calls were made is not given here.
# Key:
# [1] = anti-His antibody binders, primary screen, artefact control for SMM control protein annotation, biochemical, small-molecule microarray, 635 nm fluorescence (AID 1128); details: anti-His Alexa647 antibody binding, higher = more signal;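 further: score merges feature fluorescence with signal-to-noise for each printed compound spot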
# [2] = test system: Human papillomavirus type 1a E7 protein (residues 1-88); assay: HPV1a E7 small-molecule binders, primary screen, biochemical, small-molecule microarray, residues 1-88, 635 nm (AID 1129); details: small-molecule microarray binding, fluorescence 635 nm; higher = more signal
# [3] = biological target: Focal adhesion kinase 1 (Homo sapiens) (UniProt Q05397); assay: small-molecule microarray binders of FAK, primary screen, biochemical, 635/667 nm fluorescence, BSA, DTT (AID 1130); details: PTK2 binding, 635 nm fluorescence, higher = more signal;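 further: composite of spot emission at 667 nm and signal to noise over triplicate slides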
# Sequence of Focal adhesion kinase 1 (Homo sapiens) (Q05397 whole entry, looked up): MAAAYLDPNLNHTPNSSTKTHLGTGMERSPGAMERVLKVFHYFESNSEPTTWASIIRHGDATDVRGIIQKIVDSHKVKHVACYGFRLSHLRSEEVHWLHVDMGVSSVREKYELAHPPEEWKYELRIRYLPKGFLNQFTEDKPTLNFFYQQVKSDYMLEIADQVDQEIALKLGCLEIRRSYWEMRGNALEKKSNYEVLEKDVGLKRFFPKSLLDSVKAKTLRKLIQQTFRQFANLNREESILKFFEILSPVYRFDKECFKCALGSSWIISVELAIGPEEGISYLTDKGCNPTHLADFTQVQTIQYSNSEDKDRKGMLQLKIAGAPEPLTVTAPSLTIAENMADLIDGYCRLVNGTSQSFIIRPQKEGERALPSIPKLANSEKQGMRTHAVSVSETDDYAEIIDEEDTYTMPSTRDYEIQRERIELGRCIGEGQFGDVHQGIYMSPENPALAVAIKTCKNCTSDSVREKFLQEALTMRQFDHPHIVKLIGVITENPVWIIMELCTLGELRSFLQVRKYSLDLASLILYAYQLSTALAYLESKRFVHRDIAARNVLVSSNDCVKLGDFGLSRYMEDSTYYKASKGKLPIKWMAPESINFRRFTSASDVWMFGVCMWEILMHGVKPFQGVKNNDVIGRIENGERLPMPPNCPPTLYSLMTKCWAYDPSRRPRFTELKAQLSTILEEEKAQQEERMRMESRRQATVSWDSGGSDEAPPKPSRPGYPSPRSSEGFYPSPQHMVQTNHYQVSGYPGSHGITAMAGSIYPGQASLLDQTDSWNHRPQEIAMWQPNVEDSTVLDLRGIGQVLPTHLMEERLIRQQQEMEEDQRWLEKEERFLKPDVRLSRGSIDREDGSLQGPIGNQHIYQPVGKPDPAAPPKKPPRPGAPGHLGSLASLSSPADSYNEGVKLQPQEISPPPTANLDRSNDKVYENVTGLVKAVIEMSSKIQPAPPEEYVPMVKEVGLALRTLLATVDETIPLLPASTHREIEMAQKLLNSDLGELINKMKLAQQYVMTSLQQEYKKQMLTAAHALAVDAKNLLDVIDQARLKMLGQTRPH
# [4] = test system: Fibrinogen (Alexa647-labelled); assay: fibrinogen binders on compound microarrays, profiling panel, artefact control for SMM control-protein annotation, biochemical, small-molecule microarray, 635/667 nm fluorescence (AID 1131); details: fibrinogen-A647 binding fluorescence, higher = more signal;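 further: z-score merges 667 nm fluorescence with per-spot signal-to-noise over triplicate slides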
# [5] = biological target: Follistatin (Homo sapiens) (UniProt P19883); assay: follistatin binders on small-molecule microarrays, primary screen, biochemical, small-molecule microarray, 635/667 nm fluorescence (AID 1132); details: FST binding, 635 nm fluorescence, higher = more signal
# Sequence of Follistatin (Homo sapiens) (P19883 whole entry, looked up): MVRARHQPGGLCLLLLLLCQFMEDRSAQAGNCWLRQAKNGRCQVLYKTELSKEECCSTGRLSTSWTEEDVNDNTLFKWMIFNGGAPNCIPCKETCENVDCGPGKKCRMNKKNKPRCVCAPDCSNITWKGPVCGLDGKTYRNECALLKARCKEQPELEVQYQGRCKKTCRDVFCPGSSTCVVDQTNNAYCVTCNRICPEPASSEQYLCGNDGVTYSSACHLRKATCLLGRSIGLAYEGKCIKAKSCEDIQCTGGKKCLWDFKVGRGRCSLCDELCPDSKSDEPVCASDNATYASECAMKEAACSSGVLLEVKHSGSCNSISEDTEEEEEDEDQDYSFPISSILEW
# [6] = biological target: Fibroblast growth factor 2 (Homo sapiens) (UniProt P09038); assay: FGF2 binders on small-molecule microarrays, primary screen, biochemical, small-molecule microarray, 635/667 nm fluorescence (AID 1133); details: small-molecule microarray binding, FGF2, fluorescence 635/667; higher = more signal
# Sequence of Fibroblast growth factor 2 (Homo sapiens) (P09038 whole entry, looked up): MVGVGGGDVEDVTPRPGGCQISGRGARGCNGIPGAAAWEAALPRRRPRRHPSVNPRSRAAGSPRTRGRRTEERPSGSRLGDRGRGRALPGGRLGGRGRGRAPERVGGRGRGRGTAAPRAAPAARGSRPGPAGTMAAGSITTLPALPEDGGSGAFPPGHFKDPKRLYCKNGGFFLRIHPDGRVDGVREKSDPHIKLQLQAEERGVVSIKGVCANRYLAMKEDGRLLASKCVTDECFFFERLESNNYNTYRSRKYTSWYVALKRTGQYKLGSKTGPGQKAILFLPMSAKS
# [7] = mitochondrial membrane potential change in A549 cells, profiling panel, cell-based, JC-1 fluorescence, basal, 24 h, 100 nL (AID 1138); details: higher = more signal;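 further: A549 lung adenocarcinoma cells under basal conditions with no added stimulus; test concentration not given here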
# Lefty1 = Lefty1 binders on small-molecule microarrays, primary screen, biochemical, small-molecule microarray, 635/667 nm fluorescence (AID 1139); details: small-molecule microarray binding, fluorescence 635/667; higher = more signal
# [8] = test system: wheat germ agglutinin (Triticum aestivum), Alexa647-labelled; assay: wheat germ agglutinin binders on compound microarrays, profiling panel, artefact control for SMM control-protein annotation, biochemical, small-molecule microarray, 635/667 nm fluorescence (AID 1140); details: WGA-A647 binding, 635 nm fluorescence, higher = more signal;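 further: score merges 667 nm feature emission with signal to noise over triplicate slides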
# [9] = biological target: Luciferin 4-monooxygenase (Photinus pyralis) (UniProt P08659); assay: firefly luciferase enzyme inhibitors, primary screen, biochemical, luminescence, purified enzyme, 2006 set (AID 1141); details: SteadyGlo luminescence, 30 min, higher = more signal, called active from +8 up or from −8 down;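 further: cell-free assay with purified firefly luciferase at 100 ng per well in PBS; test concentration not given here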
# Sequence of Luciferin 4-monooxygenase (Photinus pyralis) (P08659 whole entry, looked up): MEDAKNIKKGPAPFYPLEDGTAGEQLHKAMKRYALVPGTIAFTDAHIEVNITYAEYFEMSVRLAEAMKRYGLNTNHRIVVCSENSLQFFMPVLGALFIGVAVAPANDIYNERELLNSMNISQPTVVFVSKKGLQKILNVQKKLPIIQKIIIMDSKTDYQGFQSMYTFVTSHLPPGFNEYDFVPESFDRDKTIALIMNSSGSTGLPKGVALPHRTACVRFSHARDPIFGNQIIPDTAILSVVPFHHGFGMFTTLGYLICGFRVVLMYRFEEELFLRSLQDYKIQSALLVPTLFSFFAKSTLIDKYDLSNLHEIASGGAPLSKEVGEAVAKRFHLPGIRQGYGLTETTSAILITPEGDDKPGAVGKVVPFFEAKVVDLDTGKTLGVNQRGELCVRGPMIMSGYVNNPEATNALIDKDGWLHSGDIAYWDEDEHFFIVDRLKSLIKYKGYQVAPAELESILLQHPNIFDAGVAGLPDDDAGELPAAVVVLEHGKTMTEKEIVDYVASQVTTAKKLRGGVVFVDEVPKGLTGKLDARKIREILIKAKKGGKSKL
# [10] = test system: Wnt5a (protein binding on small-molecule microarray); assay: Wnt5a binders on small-molecule microarray, primary screen, biophysical, 635/667 nm fluorescence (AID 1142); details: 635 nm fluorescence, higher = more signal;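 further: fluorescence read at 667 nm with signal to noise per printed feature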
# [11] = cell viability in Huh7 cells, primary screen, cytotoxicity control for HCV replication inhibitor project, CellTiter-Glo luminescence, basal, 48 h (AID 1143); details: Huh7 HCV replicon, higher = more signal, called active from +8 up or from −8 down;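 further: Huh7 hepatoma cells carrying a hepatitis C replication reporter with no stimulus; test concentration not given here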
# [12] = P. aeruginosa biofilm formation inhibitors, primary screen, PAO1 strain, BacTiter-Glo luminescence, LB-PBS (AID 1144); details: 12 h, higher = more signal
# [13] = CREB reporter modulators without forskolin, primary screen, cell-based, PC12, CRE-LacZ reporter, unstimulated (AID 1145); details: no forskolin, luminescence, 4.5 h, higher = more signal, called active from +8 up or from −8 down
# [14] = CREB reporter modulators under forskolin, primary screen, cell-based, PC12, CRE-LacZ reporter, forskolin-stimulated (AID 1146); details: luminescence, 4.5 h, higher = more signal, called active from +8 up or from −8 down;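 further: PC12 cells with 6xCRE LacZ reporter stimulated by forskolin 10 µM; beta-galactosidase reporter signal reflecting CREB driven transcription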
# [15] = biological target: Streptavidin (Streptomyces avidinii) (UniProt P22629); assay: streptavidin binders on small-molecule microarray, primary screen, artefact control for SMM compound annotation, biophysical, 635/667 nm fluorescence (AID 1147); details: streptavidin binding, higher = more signal;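 further: signal reflects streptavidin binding to arrayed compounds as a control protein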
# Sequence of Streptavidin (Streptomyces avidinii) (P22629 whole entry, looked up): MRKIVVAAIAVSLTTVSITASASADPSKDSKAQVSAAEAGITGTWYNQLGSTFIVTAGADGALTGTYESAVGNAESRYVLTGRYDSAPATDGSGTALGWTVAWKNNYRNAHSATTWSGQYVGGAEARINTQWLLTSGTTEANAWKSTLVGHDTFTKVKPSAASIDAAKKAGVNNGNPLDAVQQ
# [16] = small-molecule binders of probe aInhba, primary screen, biochemical, small-molecule microarray, 635/667 nm fluorescence (AID 1148); details: higher = more signal;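 further: score merges 667nm spot fluorescence with signal-to-noise for antibody binding to printed compounds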
# Torsin-1A (Homo sapiens) [17] = biological target: Torsin-1A (Homo sapiens) (UniProt O14656); assay: torsin A binders from cell lysate, primary screen, small-molecule microarray, wild-type, 635/667 nm (AID 1149); details: COS7 hTOR1A-WT lysate, 635 nm fluorescence, higher = more signal
# Sequence of Torsin-1A (Homo sapiens) (O14656 whole entry, looked up): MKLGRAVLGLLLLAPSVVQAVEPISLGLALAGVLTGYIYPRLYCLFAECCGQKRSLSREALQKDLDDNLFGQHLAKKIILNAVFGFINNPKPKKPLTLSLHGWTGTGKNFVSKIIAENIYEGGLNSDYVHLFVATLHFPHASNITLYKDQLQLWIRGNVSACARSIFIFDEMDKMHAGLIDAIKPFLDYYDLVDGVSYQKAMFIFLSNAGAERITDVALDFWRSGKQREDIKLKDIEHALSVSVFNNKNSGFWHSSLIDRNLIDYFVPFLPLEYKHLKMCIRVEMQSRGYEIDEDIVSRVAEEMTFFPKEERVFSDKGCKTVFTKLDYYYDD
# Torsin-1A (Homo sapiens) [18] = biological target: Torsin-1A (Homo sapiens) (UniProt O14656); assay: small-molecule binders of mutant TOR1A in lysate, primary screen, cell lysate, small-molecule microarray, COS7 lysate, 635/667 nm fluorescence (AID 1150); details: COS7 hTOR1A mutant lysate, 635 nm fluorescence, higher = more signal;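 further: score pools 667 nm emission and signal to noise measuring lysate protein binding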
# [19] = test system: Sonic hedgehog protein (Shh); assay: small-molecule binders of Shh protein, primary screen, biochemical, small-molecule microarray, 635/667 nm fluorescence (AID 1151); details: small-molecule microarray binding, 635 nm fluorescence; higher = more signal;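 further: Shh protein binding to compounds spotted on small-molecule microarray slides; score combines spot fluorescence intensity with signal-to-noise across triplicate slides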
Compound,composite z-score [1],composite z-score [2],composite z-score [3],composite z-score [4],composite z-score [5],composite z-score [6],z-score [7],composite z-score (Lefty1),composite z-score [8],z-score [9],composite z-score [10],z-score [11],z-score [12],z-score [13],z-score [14],composite z-score [15],composite z-score [16],composite z-score (Torsin-1A (Homo sapiens) [17]),composite z-score (Torsin-1A (Homo sapiens) [18]),composite z-score [19]
CN1CCC(CCCO)=CC1c1cccs1 (stereo not given),-0.321,-0.902,-0.698,0.0141,-0.0163,0.184,0.391,0.118,-0.485,0.0421 (inactive),-0.142,0.504 (inactive),0.519 (inactive),-0.145 (inactive),1.84 (inactive),-0.131,-0.128,-0.214,-0.122,0.834
O=C(CS)NCCCCCNC(=O)[C@@H]1C[C@@H]2C(=O)NCC(=O)N2[C@@H]1c1ccc(O)cc1,1.79,0.443,0.393,-0.135,1.18,1.24,-0.977,0.269,-0.855,-1.24 (inactive),-0.0716,-0.454 (inactive),-0.171 (inactive),0.281 (inactive),0.208 (inactive),-0.618,0.0275,0.507,0.0395,1.44
COCCCNC(=O)[C@@H]1c2ccccc2C(=O)N(Cc2ccccc2)[C@H]1c1ccc(CO)cc1,1.67,1.01,-0.174,0.185,0.928,0.594,1.29,0.206,0.31,0.519 (inactive),0.23,0.285 (inactive),0.397 (inactive),0.648 (inactive),-1.01 (inactive),0.158,0.343,0.662,1.29,0.857
CC(C)(C)OC(=O)CC[C@]1(C(N)=O)N=C(c2ccc(OCCCO)cc2)O[C@H]1c1ccccc1,2.07,1.2,0.35,0.407,0.839,0.29,1.04,-0.388,1.48,-0.47 (inactive),0.836,-0.408 (inactive),0.304 (inactive),-0.585 (inactive),-0.121 (inactive),0.679,0.4,-0.037,0.941,-0.332
COC(=O)[C@@]1(Cc2ccccc2)[C@H]2c3cc(C(=O)N(C)C)n(Cc4ccc(OC)c(OC)c4)c3C[C@H]2CN1C(=O)c1ccccc1,1.81,1.27,0.561,1.01,0.385,-0.588,0.134,0.0922,0.995,1.29 (inactive),1.15,-2.81 (inactive),0.655 (inactive),0.394 (inactive),0.786 (inactive),1.43,0.498,0.406,1.16,-0.735
CC(C)CNC(=O)[C@@]1(Cc2ccccc2I)c2ccccc2C(=O)N(Cc2ccccc2C(F)(F)F)[C@H]1c1ccc(CO)cc1,0.657,0.0788,-0.287,-0.105,-0.239,-0.217,-0.171,-0.639,0.34,0.654 (inactive),-0.0971,0.0523 (inactive),0.0415 (inactive),-0.295 (inactive),1.04 (inactive),-0.198,-0.128,-0.177,-0.185,-0.197
CC[C@@H]1C=C(C(=O)O)[C@H](c2cccc3ccccc23)N1S(=O)(=O)c1ccc(C)cc1,1.18,1.11,1.39,0.159,0.414,0.108,-0.345,-0.103,0.302,1.46 (inactive),0.0605,-0.0086 (inactive),0.235 (inactive),-0.723 (inactive),0.754 (inactive),0.985,-0.128,0.224,0.331,-0.173
CCOC(=O)[C@H]1C/C=C/C[C@H](C(=O)OCC)C(=O)O[C@H]2[C@@H](OC)O[C@H](CO)[C@@H](OC(=O)c3ccc(Br)cc3)[C@@H]2OC1=O,0.272,0.189,0.143,0.223,1.06,1.06,2.47,0.31,0.329,-0.0361 (inactive),0.168,-3.02 (inactive),-0.79 (inactive),0.342 (inactive),-0.0314 (inactive),-0.0923,0.0464,0.441,-0.15,0.473
C=CCN1C(=O)[C@]2(Cc3ccccc3)N=C(c3ccc(OCCCO)cc3)O[C@@H]2c2ccccc21,3.16,1.2,0.145,0.548,1.37,1.56,1.59,0.816,0.663,-6.95 (inactive),0.611,-3.85 (inactive),0.000807 (inactive),2.97 (inactive),-1.79 (inactive),0.752,0.13,0.443,0.842,1.79
COC(=O)c1c2oc(c1C(=O)OC)C(=O)NC1(CCCCC1)c1cn(nn1)C[C@H](Cc1ccccc1)NC(=O)N[C@H](CO)CC2,0.842,0.494,0.244,0.94,0.437,0.0141,0.304,0.609,0.831,0.893 (inactive),-0.151,-0.275 (inactive),-0.926 (inactive),3.49 (inactive),-0.696 (inactive),1.05,-0.05,-0.299,0.113,1.32
